# Values without a mark were called inactive. Active and inactive are the calls of the source.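 How the source made its calls, unless noted: active means mean inhibition above 46.5%, the solvent-only control mean plus 3 SD; inactive means the rest.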
# Experiments:
# [1] = test system: transactivating tegument protein VP16 (Human herpesvirus 1); assay: compounds suppressing VP16-driven luciferase signal – cell-based, luminescence, single concentration, counter-screen for SRC2 inhibitor project (AID 652007; in the data active means inhibition above about 36%); conditions: cell-based VP16 transactivation luciferase reporter, at 8.9 µM, active compounds read high
# [2] = target: Nuclear receptor coactivator 2 (Homo sapiens) (UniProt Q15596); assay: inhibition of GAL4-SRC2 driven luciferase expression – cell-based, luminescence, HEK293, triplicate, confirmation (AID 652008); conditions: HEK293 GAL4-SRC2 luciferase reporter, at 8.9 µM, active compounds read high;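 further: 0% = DMSO-treated cells and 100% = Gossypol at 36 µM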
# Chain of Nuclear receptor coactivator 2 (Homo sapiens) (Q15596 whole entry, looked up, the tested form may be a part): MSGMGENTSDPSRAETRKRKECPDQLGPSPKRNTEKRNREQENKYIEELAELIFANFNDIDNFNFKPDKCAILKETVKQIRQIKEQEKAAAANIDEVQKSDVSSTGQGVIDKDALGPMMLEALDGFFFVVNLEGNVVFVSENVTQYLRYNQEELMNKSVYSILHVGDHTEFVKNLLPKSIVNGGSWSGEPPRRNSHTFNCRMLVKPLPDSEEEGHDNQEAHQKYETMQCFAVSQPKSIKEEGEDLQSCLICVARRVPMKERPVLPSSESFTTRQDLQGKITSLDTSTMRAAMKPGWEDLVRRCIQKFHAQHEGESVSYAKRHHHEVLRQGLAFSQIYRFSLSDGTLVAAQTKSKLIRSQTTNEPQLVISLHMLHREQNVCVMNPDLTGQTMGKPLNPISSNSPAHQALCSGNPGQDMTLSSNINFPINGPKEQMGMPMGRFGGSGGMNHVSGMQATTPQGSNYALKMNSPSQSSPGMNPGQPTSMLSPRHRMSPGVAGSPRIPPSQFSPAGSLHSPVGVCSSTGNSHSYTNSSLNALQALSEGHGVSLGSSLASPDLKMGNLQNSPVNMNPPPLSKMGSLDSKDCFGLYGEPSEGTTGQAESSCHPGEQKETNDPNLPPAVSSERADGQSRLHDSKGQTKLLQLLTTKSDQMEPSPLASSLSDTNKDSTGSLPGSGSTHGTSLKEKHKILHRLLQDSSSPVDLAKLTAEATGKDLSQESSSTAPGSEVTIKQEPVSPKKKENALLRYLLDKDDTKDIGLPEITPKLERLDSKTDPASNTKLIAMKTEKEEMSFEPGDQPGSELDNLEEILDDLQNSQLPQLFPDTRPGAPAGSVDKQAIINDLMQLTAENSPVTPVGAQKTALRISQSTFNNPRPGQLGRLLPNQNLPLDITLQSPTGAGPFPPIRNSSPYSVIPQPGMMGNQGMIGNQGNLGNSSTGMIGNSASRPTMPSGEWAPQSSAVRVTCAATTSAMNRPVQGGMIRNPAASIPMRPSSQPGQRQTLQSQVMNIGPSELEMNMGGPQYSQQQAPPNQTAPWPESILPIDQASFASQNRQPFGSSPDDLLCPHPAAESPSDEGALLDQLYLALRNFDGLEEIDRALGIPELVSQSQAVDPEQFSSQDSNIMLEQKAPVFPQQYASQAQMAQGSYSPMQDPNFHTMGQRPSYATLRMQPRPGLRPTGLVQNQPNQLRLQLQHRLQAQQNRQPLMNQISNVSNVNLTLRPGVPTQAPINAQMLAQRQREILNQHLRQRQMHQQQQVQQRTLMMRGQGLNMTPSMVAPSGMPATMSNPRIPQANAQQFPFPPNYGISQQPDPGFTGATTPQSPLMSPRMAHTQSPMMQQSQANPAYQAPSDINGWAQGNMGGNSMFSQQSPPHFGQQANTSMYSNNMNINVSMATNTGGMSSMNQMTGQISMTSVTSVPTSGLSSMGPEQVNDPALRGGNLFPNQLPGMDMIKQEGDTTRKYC
SMILES,inhibition [1],inhibition [2]
Cc1ccccc1C(=O)N1CCN(c2ccc(NC(=O)c3ccccc3[N+](=O)[O-])cc2)CC1,-22%,12.1%
COc1ccc(NC(=O)CSc2nnnn2C2CCCCC2)c(OC)c1,1.44%,14.6%
CC1CCCC(C)N1C(=O)c1cccc2c1-c1ccccc1/C2=N/O (stereo not drawn),-10.5%,8.15%
c1ccc(-n2nnnc2Oc2ccc(-n3ccnc3)cc2)cc1,-16.2%,1.01%
Cc1ccc(C(C)C)c(OCc2ccc(C(=O)N/N=C/c3ccc(C(=O)O)cc3)cc2)c1,-13.2%,41.4%
O=C(COc1ccc2c(c1)CCC2)Nc1ccccn1,2.76%,41%
COc1cccc(/C=N/NC(=O)c2cc(-c3ccccn3)nc3ccccc23)c1O,9.38%,19.8%
Cc1ccc(Nc2nc(-c3c(C)nc4ccccn34)cs2)cc1,-16.9%,20.1%
CN1/C(=C\C=C2/SC(=S)NC2=O)C(C)(C)c2ccccc21,8.01%,15.6%
O=C(Cn1ncc2c([nH]c3ccccc32)c1=O)NCCc1ccccc1,21.4%,12.2%
O=C(Nc1cccc(F)c1)c1cccnc1,1.51%,-2.72%
COc1ccc2c(c1)CCCN2C(=O)C1CCCN(S(=O)(=O)c2ccc(C(C)(C)C)cc2)C1 (stereo not drawn),-3.95%,15.7%
Cc1cc(NC(=O)c2ccccc2)c(Cl)cc1N,25.4%,52.1% (active)
O=C(O)CCCc1nc(-c2ccc(Cl)cc2)no1,20.7%,30%
Cc1ccc(C(=O)Nc2ccc3ccccc3c2)cc1,-57.4%,12.1%
CC1CCc2nc(N)c(C#N)c(-c3cccn3C)c2C1 (stereo not drawn),15.5%,15.7%
Cc1sc(NC(=O)CSc2nnnn2C(C)C)c(C#N)c1C,2.68%,-4.47%

SMILES,inhibition [1],inhibition [2]
O=C(COc1ccc([N+](=O)[O-])cc1)Nc1ccc(C(=O)NCc2cccnc2)cc1,-13.3%,27.8%
O=C(CSc1nc(N2CCOCC2)nc(N2CCOCC2)n1)Nc1ccccc1F,1.31%,14.8%
O=S(=O)(c1cccc2cnccc12)N1CCNCC1,5.01%,48.1% (active)
CCC/C(C#Cc1cc(OC)cc(OC)c1)=C1/c2ccccc2C(=O)N1c1ccccc1,3.37%,-4.64%
CC(C)OC(=O)c1ccc(NCc2cc(O)ccc2O)cc1Cl,19.4%,89.1% (active)
O=C(c1ccc(NS(=O)(=O)c2cccc(F)c2)cc1)N1CCCCC1,-7.22%,-9%
Cc1c(CCC(=O)N[C@@H](CCCNC(N)=O)C(=O)O)c(=O)oc2cc3oc4c(c3cc12)CCCC4,47.2% (active),57.7% (active)
COc1ccc(/C=C2\SC(=S)N(CCC(=O)NC3C=CS(=O)(=O)C3)C2=O)cc1 (stereo not drawn),3.55%,62.1% (active)
COc1ccc(O)c(C(=O)c2cnn(S(=O)(=O)c3ccc(C)cc3)c2)c1,-7.7%,7.12%
O=C(CSCc1ccc(C(=O)O)cc1)Nc1ccccc1,-18.8%,-31.5%
Cc1c(CCC(=O)O)c(=O)oc2cc3oc4c(c3cc12)CCCC4,49.3% (active),69.2% (active)
CCOc1ccc(C(=O)C(CN2CCOCC2)c2ccccc2)cc1 (stereo not drawn),14.2%,42.6%
O=C(CN1CCN(CC(=O)Nc2ccccc2Cc2ccccc2)CC1)Nc1ccccc1Cl,11.3%,4.85%
CC(=O)CCc1ccc(OCCCCN2CCC(Cc3ccccc3)CC2)cc1,13.2%,0.94%
O=C(CN1C(=O)NC2(CCCCC2)C1=O)Oc1ccc2c(C(F)(F)F)cc(=O)oc2c1,-11.6%,-1.74%
O=C(NCc1cccnc1)c1cc(Sc2ccc(F)cc2F)nc2ccccc12,3%,16.4%
O=C1C=CC2C3C(=O)N(c4ccccc4)C(=O)C3C1N2Cc1ccccc1 (stereo not drawn),30.5%,65.9% (active)
